PubChem BioAssay AID489018 (Southern Research Specialized Biocontainment Screening …, 2010)
About 350 (15%) of roughly 2,300 compounds were called active. The rule behind the calls is not given here. Only a sample is shown. A call without a number means that no potency is given here. Potency and affinity values are given separately.

test: HepG2 cell cytotoxicity, dose response, cytotoxicity control for non-replicating M. tuberculosis project (AID 489018); conditions: series mostly up to 20 µM;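 note: HepG2 human liver cells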

Compound	outcome
Cc1ccc(Oc2c(C(N)=O)cc([N+](=O)[O-])cc2[N+](=O)[O-])cc1	inactive
Cc1csc(=Nc2cccnc2)n1CC1CCCCC1	inactive
CCOC(=O)c1csc(COc2ccc(OC)cc2)n1	inactive
COc1ccc(O)c(C(=O)CC(=O)c2ccc(F)cc2)c1	inactive
Cc1ccc(NC(=O)C2=C(c3ccccc3)S(=O)(=O)CCS2(=O)=O)cc1	inactive
CCOC(=O)C1CCCN(Cc2ccc(OCc3ccccc3)cc2)C1 (stereo not given)	inactive
CCOC(=O)C1CCN(Cc2ccc(-c3ccccc3)cc2)CC1	inactive
Cc1ccc(C(=O)OCC(=O)N2CCCCCC2)c(O)c1	inactive
CCCCC1CCC(C(=O)Nc2ccc(S(=O)(=O)Nc3nccs3)cc2)CC1 (stereo not given)	inactive
Cc1ccc(C(=O)N/N=C/c2cccc3ccccc23)cn1	inactive
Cc1nn(C)cc1/C=N/NC(=O)c1sc2ccccc2c1Cl	inactive
CC(C)c1nnc(NC(=O)c2cc3cc(Br)ccc3oc2=O)s1	inactive
O=C(OCc1ccc([N+](=O)[O-])cc1)c1ccc2ccccc2n1	inactive
CN(C)CC/C=C1\c2cc(Cl)ccc2Sc2cc(F)c(F)cc21	inactive
O=C(CN1CCN(c2ccc([N+](=O)[O-])cc2)CC1)Nc1ccccn1	inactive
C/C(=N\NC(=O)c1cc([N+](=O)[O-])cc([N+](=O)[O-])c1)c1ccco1	inactive
COc1ccc(CN=C(C#N)C2=C(O)c3ccccc3C2=O)cc1	inactive
CCOC(=O)COn1c(-c2cccc(Cl)c2)nc2ccc([N+](=O)[O-])cc21	inactive
O=c1c2c([N+](=O)[O-])cc([N+](=O)[O-])cc2sn1-c1ccc(Br)cc1	inactive
O=c1c2cc(Cl)ccc2nc(-c2ccc([N+](=O)[O-])cc2)n1O	inactive
N/C(=N\OC(=O)c1cccc(Br)c1)c1ccc([N+](=O)[O-])cc1	inactive
O=C(NCc1cccs1)c1cc(-c2ccc(O)cc2)on1	inactive
CC(C)(C)NC(=O)COC(=O)c1snc(C(=O)NC2CCCCC2)c1N	inactive
CCS(=O)(=O)c1c([N+](=O)[O-])ncn1C	inactive

Compound	outcome
COc1ccc([N+](=O)[O-])c(S(=O)(=O)c2ccc(Cl)cc2)n1	inactive
CCOC(=O)c1c(C)nc2cc(C)ccn12	inactive
CCOc1ccc(C(=O)N/N=C(/C)C2C(=O)c3ccccc3C2=O)cc1	inactive
CCc1ccc(/C=N/NC(=O)c2ccccn2)cc1	inactive
CCOc1ccc(C(=O)N/N=C/c2cccc3cccnc23)cc1	inactive
COC(=O)c1ccc(COC(=O)c2ccccn2)cc1	inactive
O=C1NC(=O)N(Cc2ccc(F)cc2)C(=O)/C1=C\c1ccc([N+](=O)[O-])s1	inactive
O=C(OCc1nnc(-c2ccccc2)o1)c1ccc(Br)o1	inactive
Cc1ccccc1-n1c(C)cc(/C=N/NC(=O)c2ccncc2)c1C	inactive
CC(C)Cn1c([N+](=O)[O-])nc2c1c(=O)[nH]c(=O)n2C	inactive
CN1CCC(O)(c2cccs2)C(C(=O)c2cccs2)C1 (stereo not given)	inactive
COc1ccc(C(C#N)=C2C=CC(=NO)C=C2)cc1	inactive
CC/C(=C\C=C\[C@@H]1C=C[C@@H]2CCC[C@H]2[C@@H]1C(=O)c1ccc[nH]1)[C@@H]1O[C@@H]([C@@H](C)C(=O)O)CC[C@@H]1C	inactive
CCOc1cc(-c2sc(Nc3cc(C)ccc3OC)n[n+]2-c2ccccc2)ccc1OC	inactive
O=C(COc1ccc(Br)cc1)Nc1ccc([N+](=O)[O-])cn1	inactive
CC(=O)Nc1ccc(NC(=O)c2cc([N+](=O)[O-])cc([N+](=O)[O-])c2)cc1	inactive
O=C1/C(=C/C=C/c2ccccc2)Oc2c1ccc(O)c2CN1CCN(CCO)CC1	inactive
CCCOc1ccc(C(=O)NNC(=S)NC(=O)c2cccs2)cc1	inactive
CC(Oc1ccc2ccccc2c1)C(=O)NNC(=S)NC(=O)c1ccco1 (stereo not given)	inactive
CCCOC(=O)c1ccc(NC(=O)c2ccc(Br)o2)cc1	inactive
Cc1cc(C)nc(-n2nc(C)cc2Nc2ccccc2)n1	inactive
Clc1cccc(-c2ccc(CNCc3ccccn3)o2)c1	inactive
CCCc1cc(=O)n2[nH]c(C)c(-c3ccccc3)c2n1	inactive
COc1cc(N=c2ssnc2Cl)cc(OC)c1OC	inactive

Compound	outcome
CCN(CC)c1ccc(-c2sc(Nc3ccccc3)n[n+]2-c2ccc(F)cc2)cc1	inactive
Cc1nn(-c2ccccc2)nc1C(=O)c1c(C)[nH]n(-c2ccccc2)c1=O	inactive
O=C(Nc1ncc(Cc2ccccc2Cl)s1)C1=NCCN1	inactive
O=C(NC1CCCCC1)c1nc2c(nnn2Cc2ccccc2Cl)c(=O)[nH]1	inactive
CCOC(=O)N1CCC(N2CCCC(C(=O)c3ccc4cc(OC)ccc4c3)C2)CC1 (stereo not given)	inactive
CNC(C)C#Cc1ccc2oc3cc(C)c(C)cc3c(=O)c2c1 (stereo not given)	inactive
CCCCOC(=O)c1ccc(NC(=O)c2nn(C)cc2Br)cc1	inactive
O=S1(=O)N=C(N/N=C/C=C/c2ccccc2)c2ccccc21	inactive
Cc1ccc(/C=C2\SC(=S)N(C3CCS(=O)(=O)C3)C2=O)o1 (stereo not given)	inactive
CC(C)c1nnc(NC(=O)c2c(O)c3cccc4c3n(c2=O)CCC4)s1	inactive
O=C(NNC(=O)c1ccccc1F)c1ccc(-c2ccc(Cl)cc2)o1	inactive
COC(=O)c1cn(NC(=O)c2cnccn2)c(=O)c2ccccc12	inactive
CCOC(=O)c1cc(-c2c(Cl)cccc2Cl)no1	inactive
Cn1cnc([N+](=O)[O-])c1Sc1ccc([N+](=O)[O-])cc1	inactive
Fc1ccc(-c2ccc(CNCc3ccccn3)o2)cc1Cl	inactive
Clc1ccc(-c2ccc(CNCc3ccccn3)o2)cc1	inactive
CCOC(=O)c1cc(COc2cc(Cl)cc(Cl)c2)on1	inactive
O=C(COc1ccc2ccccc2c1)N/N=C/c1ccccn1	inactive
Cc1cccc(OCC(=O)NNC(=O)c2cc3ccccc3oc2=O)c1	inactive
Cc1cc(C)n2[nH]c(=O)c(N=Nc3cccc(Cl)c3)c2n1	inactive
CN=C1S/C(=C\c2ccc(OCC(=O)OC)c(OC)c2)C(=O)N1C	inactive
COc1cccc(OCCNC(=O)c2cc([N+](=O)[O-])cc([N+](=O)[O-])c2)c1	inactive
